Measured values from PubChem BioAssay AID1159580 (chemical genetic matrix, 2015).
Values joined by “and” are separate entries in the source; they are usually repeats but may differ in a detail not shown here. Equal entries are not always repeated. The campaign covered roughly 5,500 compounds. About 2,000 (36%) were called active. About 18% were inconclusive and are not listed. Rule as the data show it: active = normalized growth mostly below about 0.91 (no sharp cut-off); inconclusive = no clear call, values can overlap the other calls; inactive = mostly above about 0.92. The list shows a part of the results.

Test: chemical genetic growth profiling, strain panel (AID 1159580);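 also: tested at 20 µM; growth read once vehicle control cultures reached saturation at 30 °C; 1 = growth at the plate median or of vehicle wells; lower values mean less growth of the strain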
Details: growth OD

Measured: normalized growth

NC1CC1c1ccccc1 (stereo not drawn)
inactive: S. cerevisiae deletion strains, locus YAL013W, strain DEP1, stronger effect = lower value 1.02 | S. cerevisiae deletion strains, locus YAL040C, strain CLN3, stronger effect = lower value 0.989 | S. cerevisiae deletion strains, locus YBR021W, strain FUR4, stronger effect = lower value 1.02 | S. cerevisiae deletion strains, locus YBR229C, strain ROT2, stronger effect = lower value 1.02 | S. cerevisiae deletion strains, locus YCL029C, strain bik1, stronger effect = lower value 0.985 | S. cerevisiae deletion strains, locus YCL061C, strain MRC1 (second series), stronger effect = lower value 1.01 | S. cerevisiae deletion strains, locus YDL035C, strain GPR1, stronger effect = lower value 1.02 | S. cerevisiae deletion strains, locus YDL074C, strain BRE1, stronger effect = lower value 1.05 | S. cerevisiae deletion strains, locus YDL101C, strain DUN1, stronger effect = lower value 1.03 | S. cerevisiae deletion strains, locus YDL134C, strain PPH21, stronger effect = lower value 1.02 | S. cerevisiae deletion strains, locus YDL185W, strain tfp1, stronger effect = lower value 0.989 | S. cerevisiae deletion strains, locus YDL192W, strain arf1, stronger effect = lower value 0.988 | S. cerevisiae deletion strains, locus YDR101C, strain arx1, stronger effect = lower value 0.976 | S. cerevisiae deletion strains, locus YDR150W, strain NUM1, stronger effect = lower value 1.02 | S. cerevisiae deletion strains, locus YDR162C, strain NBP2, stronger effect = lower value 1.03 | S. cerevisiae deletion strains, locus YDR318W, strain mcm21, stronger effect = lower value 0.979 | S. cerevisiae deletion strains, locus YDR363W, strain ESC2, stronger effect = lower value 0.946 | S. cerevisiae deletion strains, locus YDR388W, stronger effect = lower value 0.981 | S. cerevisiae deletion strains, locus YDR502C, strain sam2, stronger effect = lower value 0.995 | S. cerevisiae deletion strains, locus YEL061C, strain CIN8, stronger effect = lower value 1.01 | S. cerevisiae deletion strains, locus YER002W, strain NOP16, stronger effect = lower value 1.02 | S. cerevisiae deletion strains, locus YER110C, stronger effect = lower value 0.981 | S. cerevisiae deletion strains, locus YER155C, strain BEM2, stronger effect = lower value 1.01 | S. cerevisiae deletion strains, locus YER167W, strain BCK2, stronger effect = lower value 1.01 | S. cerevisiae deletion strains, locus YGL078C, strain dbp3, stronger effect = lower value 0.988 | S. cerevisiae deletion strains, locus YGL086W, strain mad1, stronger effect = lower value 0.975 | S. cerevisiae deletion strains, locus YGL248W, strain PDE1, stronger effect = lower value 1.03 | S. cerevisiae deletion strains, locus YGR078C, strain PAC10, stronger effect = lower value 1.02 | S. cerevisiae deletion strains, locus YGR135W, strain pre9, stronger effect = lower value 0.994 | S. cerevisiae deletion strains, locus YGR229C, strain SMI1, stronger effect = lower value 1.02 | S. cerevisiae deletion strains, locus YGR252W, strain gcn5, stronger effect = lower value 0.922 | S. cerevisiae deletion strains, locus YHR030C, strain SLT2, stronger effect = lower value 1.01 | S. cerevisiae deletion strains, locus YHR079C, strain IRE1 (second series), stronger effect = lower value 0.981 | S. cerevisiae deletion strains, locus YHR094C, strain hxt1, stronger effect = lower value 0.99 | S. cerevisiae deletion strains, locus YHR129C, strain ARP1, stronger effect = lower value 1.02 | S. cerevisiae deletion strains, locus YHR200W, strain rpn10, stronger effect = lower value 0.991 | S. cerevisiae deletion strains, locus YIL066C, strain RNR3, stronger effect = lower value 1.02 | S. cerevisiae deletion strains, locus YIL073C, strain SPO22, stronger effect = lower value 0.972 | S. cerevisiae deletion strains, locus YIL125W, strain kgd1, stronger effect = lower value 0.987 | S. cerevisiae deletion strains, locus YIR030C, strain dcg1, stronger effect = lower value 0.993 | S. cerevisiae deletion strains, locus YJL095W, strain BCK1, stronger effect = lower value 1.03 | S. cerevisiae deletion strains, locus YJL134W, strain LCB3, stronger effect = lower value 1.02 | S. cerevisiae deletion strains, locus YJL168C, strain set2, stronger effect = lower value 0.988 | S. cerevisiae deletion strains, locus YJL187C, strain SWE1 (second series), stronger effect = lower value 1.02 | S. cerevisiae deletion strains, locus YJR043C, strain POL32, stronger effect = lower value 0.992 | S. cerevisiae deletion strains, locus YJR075W, strain HOC1, stronger effect = lower value 1.01 and 1.03 | S. cerevisiae deletion strains, locus YKL009W, strain mrt4, stronger effect = lower value 1.01 | S. cerevisiae deletion strains, locus YKL068W, stronger effect = lower value 0.997 | S. cerevisiae deletion strains, locus YKL085W, strain MDH1 (second series), stronger effect = lower value 1.03 | S. cerevisiae deletion strains, locus YKL085W, strain MDH1, stronger effect = lower value 1.03 | S. cerevisiae deletion strains, locus YKL190W, strain CNB1, stronger effect = lower value 1.02 | S. cerevisiae deletion strains, locus YKR001C, strain vps1, stronger effect = lower value 0.987 | S. cerevisiae deletion strains, locus YLR039C, strain RIC1, stronger effect = lower value 1.06 | S. cerevisiae deletion strains, locus YLR058C, strain SHM2, stronger effect = lower value 1.02 | S. cerevisiae deletion strains, locus YLR102C, strain apc9, stronger effect = lower value 0.996 | S. cerevisiae deletion strains, locus YLR262C, strain YPT6, stronger effect = lower value 1.05 | S. cerevisiae deletion strains, locus YLR268W, strain sec22, stronger effect = lower value 0.989 | S. cerevisiae deletion strains, locus YLR330W, strain CHS5, stronger effect = lower value 1.01 | S. cerevisiae deletion strains, locus YLR342W, strain FKS1 (second series), stronger effect = lower value 0.994 | S. cerevisiae deletion strains, locus YLR371W, strain rom2, stronger effect = lower value 0.984 | S. cerevisiae deletion strains, locus YLR418C, strain cdc73, stronger effect = lower value 0.992 | S. cerevisiae deletion strains, locus YML016C, strain PPZ1, stronger effect = lower value 1.03 | S. cerevisiae deletion strains, locus YML032C, strain rad52, stronger effect = lower value 0.975 | S. cerevisiae deletion strains, locus YML124C, strain tub3, stronger effect = lower value 0.997 | S. cerevisiae deletion strains, locus YMR078C, strain ctf18, stronger effect = lower value 0.981 | S. cerevisiae deletion strains, locus YMR223W, strain ubp8, stronger effect = lower value 0.972 | S. cerevisiae deletion strains, locus YMR263W, strain SAP30, stronger effect = lower value 1.03 | S. cerevisiae deletion strains, locus YMR307W, strain GAS1, stronger effect = lower value 0.976 and 1.01 | S. cerevisiae deletion strains, locus YNL067W, strain RPL9B, stronger effect = lower value 1.03 | S. cerevisiae deletion strains, locus YNL128W, strain TEP1, stronger effect = lower value 1.03 | S. cerevisiae deletion strains, locus YNL153C, strain GIM3, stronger effect = lower value 1.03 and 0.972 | S. cerevisiae deletion strains, locus YNL175C, strain NOP13, stronger effect = lower value 0.999 | S. cerevisiae deletion strains, locus YNL197C, strain WHI3, stronger effect = lower value 1.01 | S. cerevisiae deletion strains, locus YNL224C, strain SQS1, stronger effect = lower value 1 | S. cerevisiae deletion strains, locus YNL233W, strain BNI4, stronger effect = lower value 1.02 | S. cerevisiae deletion strains, locus YNL250W, strain rad50, stronger effect = lower value 1.01 | S. cerevisiae deletion strains, locus YNL271C, strain bni1, stronger effect = lower value 0.978 | S. cerevisiae deletion strains, locus YNL298W, strain CLA4, stronger effect = lower value 0.996 | S. cerevisiae deletion strains, locus YNL307C, strain MCK1, stronger effect = lower value 0.979 | S. cerevisiae deletion strains, locus YNL322C, strain KRE1, stronger effect = lower value 1.02 | S. cerevisiae deletion strains, locus YNR052C, strain pop2, stronger effect = lower value 0.968 | S. cerevisiae deletion strains, locus YOL006C, strain TOP1, stronger effect = lower value 1.09 | S. cerevisiae deletion strains, locus YOL147C, strain pex11, stronger effect = lower value 0.989 | S. cerevisiae deletion strains, locus YOR061W, strain CKA2, stronger effect = lower value 1.02 | S. cerevisiae deletion strains, locus YOR069W, strain VPS5, stronger effect = lower value 1.01 | S. cerevisiae deletion strains, locus YOR083W, strain WHI5 (second series), stronger effect = lower value 1 | S. cerevisiae deletion strains, locus YOR136W, strain idh2, stronger effect = lower value 0.981 | S. cerevisiae deletion strains, locus YOR144C, strain elg1, stronger effect = lower value 0.984 | S. cerevisiae deletion strains, locus YOR184W, strain ser1, stronger effect = lower value 0.976 | S. cerevisiae deletion strains, locus YOR316C, strain cot1, stronger effect = lower value 0.992 | S. cerevisiae deletion strains, locus YPL055C, strain LGE1, stronger effect = lower value 1.06 and 0.992 | S. cerevisiae deletion strains, locus YPL241C, strain CIN2, stronger effect = lower value 1.02 | S. cerevisiae deletion strains, locus YPR119W, strain clb2, stronger effect = lower value 0.994 | S. cerevisiae deletion strains, locus YPR141C, strain kar3, stronger effect = lower value 0.99 | S. cerevisiae deletion strains, locus YPR163C, strain tif3, stronger effect = lower value 0.988 | S. cerevisiae deletion strains, locus YPR167C, strain met16, stronger effect = lower value 0.985 | S. cerevisiae deletion strains, strain wtn01, stronger effect = lower value 0.988 | S. cerevisiae strains, strain wild type, stronger effect = lower value 1.01
